Assay [1] in a line: Quantitative High-Throughput drug screen in 47 multiple myeloma cell lines against the NCATS MIPE library collection: JIM1_ECACC cell viability assay (AID 1918964). In outline:
(§1)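 CellTiter-Glo luminescence (ATP) after 48 h compound exposure, 37C/5% CO2; 500 cells/well; MIPE 4.0 approved/investigational drugs pinned in; DMSO = 100%, media only = 0% viability.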

Assay [2] is described as follows: Quantitative High-Throughput drug screen in 47 multiple myeloma cell lines against the NCATS MIPE library collection: INA6_PLB cell viability assay (AID 1918965; also: nearly all actives have a fitted effect of over 55% in size). In outline: (§2)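 Inhibition of cell viability is measured here. Each line was plated at 500 cells per well, treated with MIPE 4.0 drugs, kept 48 hours at 37C, then assayed for ATP content by CellTiter-Glo luminescence.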

Assay [3] can be described thus: Quantitative High-Throughput drug screen in 47 multiple myeloma cell lines against the NCATS MIPE library collection: JJN3_DSMZ cell viability assay (AID 1918966; also: nearly all actives have a fitted effect of over 50% in size). In outline:
as §1

The nature of assay [4]: Quantitative High-Throughput drug screen in 47 multiple myeloma cell lines against the NCATS MIPE library collection: Karpas25_ECACC cell viability assay (AID 1918968; also: nearly all actives have a fitted effect of over 35% in size). Put shortly:
as §1

Assay [5] is described as follows: Quantitative High-Throughput drug screen in 47 multiple myeloma cell lines against the NCATS MIPE library collection: KMS27_JCRB cell viability assay (AID 1918970). Also: nearly all actives have a fitted effect of over 30% in size. Put shortly: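 CellTiter-Glo luminescence after 48 h drug exposure at 37 °C; 500 cells/well, 1536-well format, pin-tool compound addition; DMSO = 100%, media-only = 0% viability.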
Assay [6] in a line: Quantitative High-Throughput drug screen in 47 multiple myeloma cell lines against the NCATS MIPE library collection: KMS12BM_JCRB cell viability assay (AID 1918971). Also: nearly all actives have a fitted effect of over 35% in size. In outline:
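Relative luminescence from CellTiter-Glo served as the viability signal, referenced to DMSO-treated (100%) and cell-free medium (0%) controls. Treatment lasted 48 hours at 37C with 500 cells per well.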

Assay [7] is described as follows: Quantitative High-Throughput drug screen in 47 multiple myeloma cell lines against the NCATS MIPE library collection: KMS12PE_JCRB cell viability assay (AID 1918972). Also: nearly all actives have a fitted effect of over 30% in size. Put shortly: as §2
A short description of assay [8]: Quantitative High-Throughput drug screen in 47 multiple myeloma cell lines against the NCATS MIPE library collection: H1112_PLB cell viability assay (AID 1918967; also: nearly all actives have a fitted effect of over 30% in size). In outline: as §1
A short description of assay [9]: Quantitative High-Throughput drug screen in 47 multiple myeloma cell lines against the NCATS MIPE library collection: KMS20_JCRB cell viability assay (AID 1918973). Also: nearly all actives have a fitted effect of over 45% in size. Put shortly: as §1
Assay [10] is described as follows: Quantitative High-Throughput drug screen in 47 multiple myeloma cell lines against the NCATS MIPE library collection: KMS21BM_JCRB cell viability assay (AID 1918974). To be noted: ATP luminescence, 48 h; viability: at 45.8 µM (top of the series) unless noted. Put shortly: as §1

Records with an inconclusive call do not appear. Activity calls are given as the source filed them. Calls follow the shape of the dose curve; as a rule, active = well fitted cell-killing curve with a large enough effect; inconclusive = small, poorly fitted or top-dose-only effect, or effect the other way; inactive = no such curve, though single readings can be large or run the other way.

Usually viability stands for a read-out of living cells in per cent, often relative to untreated cells.
Potency is read from the fitted curve at half-maximal effect.

Regarding `CC(C)(N)C(=O)N[C@H](COCc1ccccc1)C(=O)N1CCC2(CC1)CN(S(C)(=O)=O)c1ccccc12`, the Potency entry in assay [1] and in assay [7] was “inactive” each time. For the same molecule, the Potency in [2] is 10.5 µM (active); in [3], 3.72 µM (active); in assay [4], 16.6 µM (active); in assay [5], 5.26 µM (active); in [6], 14.8 µM (active).
With `CN1CCN(CCCN2c3ccccc3Sc3ccc(C(F)(F)F)cc32)CC1`, the Potency result in assay [1], in [6] and in assay [7] was “inactive” each time. Moreover, the Potency in assay [2] is 9.35 µM (active); in [8], 7.43 µM (active); in assay [9] it was 16.6 µM (active).
As for `CN(C)c1ccc(Nc2nc(N)n(C(=O)c3c(F)cccc3F)n2)cc1`, the Potency was 18.7 µM (active) in [1]; 1.87 µM (active) in assay [2]; 20.9 µM (active) in assay [3]; 26.4 µM (active) in assay [4]; 23.5 µM (active) in assay [5]; 16.6 µM (active) in [7]. Moreover, in [10], the Potency was 2.35 µM (active).
With `Cc1cccc(-c2[nH]c(C(C)(C)C)nc2-c2ccc3nccnc3c2)n1`, the Potency in assay [1] was 6.62 µM (active); in [2] it was 7.43 µM (active); in assay [3], 18.7 µM (active); in assay [8], 5.26 µM (active); in assay [4] it was 1.32 µM (active); in assay [6] it was 20.9 µM (active). The Potency in assay [7] was 4.69 µM (active).
Turning to `Cc1c(CCOc2ccc(C(=O)O)cc2)c2cc(Cl)ccc2n1C(c1ccccc1)c1ccccc1`, the Potency result in [1], in [2], in [8], in assay [7] and in assay [9] was “inactive” each time. The Potency is 20.9 µM (active) in assay [4] and 16.6 µM (active) in assay [6].
As to `OCCn1cc(-c2cnc3nnn(Cc4ccc5ncccc5c4)c3n2)cn1`, the Potency result in assay [1], in [2] and in assay [8] was “inactive” in each case. Besides, the Potency was 14.8 µM (active) in assay [4], 18.7 µM (active) in [6] and 20.9 µM (active) in [7].
In the case of `NC(=O)c1cnccn1`, the Potency entry in assay [1], in [2], in assay [3] and in assay [4] was “inactive” throughout.
Regarding `CNC(=O)c1ccc(C)c(-n2c(C)cc(OCc3ccc(F)cc3F)c(Br)c2=O)c1`, the Potency was 23.5 µM (active) in [1]; 16.6 µM (active) in assay [2]; 7.43 µM (active) in assay [8]; 20.9 µM (active) in assay [6]; 18.7 µM (active) in [7].
Regarding `COc1cc(F)c(F)c(Nc2ccc(I)cc2F)c1NS(=O)(=O)C1(C[C@H](O)CO)CC1`, the Potency is 16.6 µM (active) in assay [1], 14.8 µM (active) in assay [8], 20.9 µM (active) in assay [4] and 16.6 µM (active) in assay [7]. Further, in assay [2], the Potency result is “inactive”.
Take `CS(=O)(=O)c1ccc(C(=O)Nc2ccc(Cl)c(-c3ccccn3)c2)c(Cl)c1`: the Potency result in assay [1] and in assay [3] was “inactive” throughout. The Potency in assay [2] is 4.18 µM (active).
With `CCn1cc(C(=O)O)c(=O)c2cc(F)c(N3CCNC(C)C3)c(F)c21` (configuration not stated), the Potency result in assay [1], in assay [2], in assay [8], in assay [4], in assay [5] and in assay [6] was “inactive” in each case. For the same molecule, the Potency result in assay [7] and in assay [9] was “inactive” in each case.
For the molecule `O=S(=O)(N=Cc1c(O)ccc2ccccc12)c1cccs1`, the Potency entry in assay [1] and in assay [6] was “inactive” in each case. Moreover, the Potency in assay [2] is 2.64 µM (active); in [8], 16.6 µM (active); in [4], 1.05 µM (active); in assay [9], 0.833 µM (active).
Regarding `Cc1cc(-c2ccc(CC(=O)Nc3ccc(-c4cccnc4)cc3)cc2)ccn1`, the Potency in [1] was 20.9 µM (active); in assay [2] it was 13.2 µM (active); in [8], 18.7 µM (active); in assay [6] it was 18.7 µM (active); in assay [7] it was 14.8 µM (active).
`COc1ccc(-c2oc3cc(OC)ccc3c2C(=O)c2ccc(C#N)cc2)cc1`: the Potency in assay [1] is 6.62 µM (active); in assay [5], 2.09 µM (active); in assay [7], 10.5 µM (active); in assay [10], 1.32 µM (active). Moreover, the Potency entry in assay [2], in assay [3], in assay [6] and in [9] was “inactive” each time.
For the molecule `CC(c1cc2ccccc2s1)N(O)C(N)=O` (configuration not stated), the Potency result in [1], in assay [2], in [8], in [4], in assay [7] and in assay [9] was “inactive” throughout.
As for `CCN(c1ccccc1)c1cc(NC)[n+](C)c(C)n1`, the Potency entry in [1], in [2], in assay [8] and in assay [9] was “inactive” each time. Besides, the Potency is 6.62 µM (active) in assay [5], 14.8 µM (active) in assay [6] and 0.372 µM (active) in [10].
In the case of `COc1cc2c(cc1OC)CN(CCc1ccc(NC(=O)c3cccc4c(=O)c5cccc(OC)c5[nH]c34)cc1)CC2`, the Potency entry in assay [1] is “inactive”.
`COc1nc(-c2ccc3c(c2)OCO3)n(-c2ccc(NC(=O)CSc3ccccc3)cc2)n1`: the Potency result in assay [1], in assay [2], in assay [8], in assay [4], in assay [5] and in assay [7] was “inactive” each time.
As for `NS(=O)(=O)c1cc2c(cc1Cl)NC=NS2(=O)=O`, the Potency result in assay [1], in [2], in assay [8], in assay [4], in assay [7] and in assay [9] was “inactive” throughout. Besides, the viability in assay [10] is 201% (active).
Consider `CC(C)C[C@H](NC(=O)[C@@H](O)[C@H](N)Cc1ccccc1)C(=O)O`, for which the Potency entry in assay [1], in assay [5] and in assay [7] was “inactive” in each case. For the same molecule, the Potency in assay [2] was 20.9 µM (active); in assay [8], 20.9 µM (active); in assay [6] it was 23.5 µM (active); in assay [9], 11.8 µM (active).
For the molecule `COc1ccc(-c2ccc3c(N4CCOCC4)nc(N4C[C@@H](C)O[C@@H](C)C4)nc3n2)cc1CO`, the Potency in assay [1] is 0.0332 µM (active); in assay [2] it was 5.9 µM (active); in assay [3], 1.87 µM (active); in assay [4], 0.743 µM (active); in assay [5], 0.187 µM (active); in assay [6], 0.0833 µM (active). The values for the Potency in assay [7], in assay [9] and in [10] were 2.35 µM (active), 0.235 µM (active) and 0.833 µM (active), respectively.

The record behind these values is PubChem BioAssay (NCATS).
